This passage reports AC50 and outcome results from PubChem BioAssay (EPA / NIEHS).

Read-out in assay [1]: Tumor necrosis factor receptor 1 (TNFRSF1A), TNFRSF1A (gene 7132)
In words: LTEA_HepaRG_TNFRSF1A: Life Technologies and Expression Analysis (LTEA) Assay for Tumor necrosis factor receptor 1 (TNFRSF1A) using HepaRG (AID 2283535). Particulars: mRNA level, 48 h; actives raise or lower the signal. The method in brief:
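Differentiated HepaRG cells in serum-free induction medium, exposed 48 h in duplicate to 8 half-log concentrations up to 100 uM in 0.5% DMSO. TNFRSF1A mRNA by Fluidigm TaqMan qRT-PCR, normalized to ACTB, GAPDH, POLR2A; bidirectional fit.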

Read-out in assay [2]: Thyroid Hormone Responsive (THRSP), THRSP (gene 7069)
In words: LTEA_HepaRG_THRSP: Life Technologies and Expression Analysis (LTEA) Assay for Thyroid Hormone Responsive (THRSP) using HepaRG (AID 2283536). The following applies: mRNA level, 48 h; actives raise or lower the signal. In a few lines: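 Differentiated HepaRG cells treated 48 h in serum-free induction medium with 8 half-log concentrations up to 100 uM (0.5% DMSO), duplicates. THRSP mRNA by TaqMan qRT-PCR normalised to ACTB, GAPDH, POLR2A; bidirectional fit versus DMSO.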

Read-out in assay [3]: UDP glucuronosyltransferase (UGT1A1), UGT1A1 (gene 54658)
In words: LTEA_HepaRG_UGT1A1: Life Technologies and Expression Analysis (LTEA) Assay for UDP glucuronosyltransferase (UGT1A1) using HepaRG (AID 2283538). The following applies: mRNA level, 48 h; actives raise or lower the signal. In a few lines: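 Human liver HepaRG cultures receive test chemical for 48 h, up to 100 uM in 0.5% DMSO, with phenobarbital induction controls. UGT1A1 mRNA is measured by qRT-PCR and normalized to ACTB, GAPDH and POLR2A.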

Read-out in assay [4]: X-box binding protein 1 (XBP1), XBP1 (gene 7494)
In words: LTEA_HepaRG_XBP1: Life Technologies and Expression Analysis (LTEA) Assay for X-box binding protein 1 (XBP1) using HepaRG (AID 2283540). The following applies: mRNA level, 48 h; actives raise or lower the signal. The method in brief: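 Differentiated human HepaRG cells in serum-free induction medium exposed 48 h in duplicate to eight half-log concentrations up to 100 uM in 0.5% DMSO. XBP1 mRNA measured by Fluidigm TaqMan qRT-PCR, normalized to ACTB, GAPDH, POLR2A; bidirectional fitting against DMSO.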

Assay [5] in a line: LTEA_HepaRG_LDH_cytotoxicity: Cytotoxicity Assessment in the Life Technologies and Expression Analysis (LTEA) Assay (AID 2283563; active = hit-call score of the fitted dose curve at least 0.9, where 1 is the maximum;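 for AC50: LDH activity released into spent culture medium as a marker of cell death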). The method in brief:
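Differentiated HepaRG cells in serum-free induction medium, exposed 48 h in duplicate to 8 half-log concentrations up to 100 uM in 0.5% DMSO. Cytotoxicity from LDH measured in spent medium, fit relative to DMSO.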

A short description of assay [6]: ATG_XTT_Cytotoxicity: Cytotoxicity Assessment in the Attagene TRANS-FACTORIAL HepG2 Assay (AID 2283584; active = hit-call score of the fitted dose curve at least 0.9, where 1 is the maximum). The method in brief: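 HepG2 cells transiently transfected with GAL4-UAS multiple reporter units, dosed 24 h; cytotoxicity read by XTT as loss of signal versus DMSO baseline.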
Read-out in assay [7]: Cellular tumor antigen p53 (Homo sapiens) (UniProt P04637)
In words: LTEA_HepaRG_TP53: Life Technologies and Expression Analysis (LTEA) Assay for Tumor Protein P53 (TP53) using HepaRG (AID 2283537). Particulars: mRNA level, 48 h; actives raise or lower the signal. The method in brief: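 Read-out is TP53 transcript level by microfluidic qRT-PCR, normalised to three housekeeping genes and fitted bidirectionally against DMSO. Human HepaRG cells received compounds for 48 h, highest concentration 100 uM.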

Read-out in assay [8]: UDP glucuronosyltransferase (UGT1A6), UGT1A6 (gene 54578)
In words: LTEA_HepaRG_UGT1A6: Life Technologies and Expression Analysis (LTEA) Assay for UDP glucuronosyltransferase (UGT1A6) using HepaRG (AID 2283539). The following applies: mRNA level, 48 h; actives raise or lower the signal. In a few lines: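 Differentiated HepaRG cells, ~100,000/well, were exposed for 48 h in serum-free induction medium with 0.5% DMSO to 8-point half-log series topping at 100 uM, in duplicate. mRNA measured by Fluidigm TaqMan qRT-PCR, normalized to ACTB, GAPDH and POLR2A.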

Assay [9] in a line: TOX21_p53_BLA_p2_viability: Viability Assessment in the Tox21 HCT-116 p53 Agonism Beta-lactamase Assay, Phase 2 (AID 2283591; active = hit-call score of the fitted dose curve at least 0.9, where 1 is the maximum;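 note: compound exposure lasted 16 h at 37 °C; actives lower the ATP signal meaning cytotoxicity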). The method in brief: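 HCT116 p53-bla cells, 4000/well, dosed after 5 h plating (217-fold dilution of DMSO stocks) and incubated 16 h at 37C. Viability taken as cellular ATP by CellTiter-Glo luminescence after 30 min RT; signal loss marks cytotoxicity.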

Assay [10] concerns the target Cellular tumor antigen p53 (Homo sapiens) (UniProt P04637). In words: TOX21_p53_BLA_p2_ratio: Tox21 HCT-116 p53 Agonism Beta-lactamase Assay, Ratio, Phase 2 (AID 2283592; active = hit-call score of the fitted dose curve at least 0.9, where 1 is the maximum). In a few lines: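 HCT-116 cells with p53-responsive beta-lactamase reporter, 4000 cells/well, preincubated 5 h, then compound in DMSO (217-fold dilution) for 16 h at 37C. CCF4-AM substrate 2 h at room temperature; 460/530 nm emission ratio fitted upward versus DMSO.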

Several values for one entry are separate records, joined by “and”; a condition that tells them apart may be missing. Identical values can stand only once. Results filed as inconclusive are left out. Some structures have more than one record in an assay (separate samples or runs), and their calls can disagree. Activity calls are given as the source filed them. Rule for the calls, unless noted: active = hit-call score of the fitted dose curve at least 0.9, where 1 is the maximum; inactive = score below 0.9.

Chain of Cellular tumor antigen p53 (Homo sapiens) (P04637 whole entry, looked up): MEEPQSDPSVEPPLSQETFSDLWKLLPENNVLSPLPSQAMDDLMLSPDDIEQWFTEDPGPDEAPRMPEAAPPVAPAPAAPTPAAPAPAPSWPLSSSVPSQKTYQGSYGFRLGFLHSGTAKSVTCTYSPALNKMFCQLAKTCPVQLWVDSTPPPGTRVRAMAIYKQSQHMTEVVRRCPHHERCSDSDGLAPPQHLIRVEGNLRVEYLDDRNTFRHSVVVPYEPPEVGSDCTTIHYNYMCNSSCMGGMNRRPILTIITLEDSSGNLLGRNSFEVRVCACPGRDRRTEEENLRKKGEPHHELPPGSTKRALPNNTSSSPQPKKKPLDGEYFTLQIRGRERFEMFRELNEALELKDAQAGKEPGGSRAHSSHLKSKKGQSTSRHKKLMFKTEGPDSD

For the compound `CCCN(CCC)c1c([N+](=O)[O-])cc(S(N)(=O)=O)cc1[N+](=O)[O-]`, the AC50 in [1] was 82.1 µM (active); in assay [3] it was 7.17 µM (active) and 86.5 µM (active) and 89.5 µM (active); in assay [4] it was 96.7 µM (active) and 79.1 µM (active); in assay [5], 76.5 µM (active) and 78.3 µM (active) and 77.5 µM (active). The compound was called inactive in [1], in assay [2], in assay [4] and in assay [6].
Regarding `O=C(Nc1ccccc1)Nc1ccnc(Cl)c1`, the AC50 in assay [1] was 96.7 µM (active); in assay [7], 74 µM (active); in assay [3], 79.6 µM (active); in [8], 76.8 µM (active); in [4], 72.1 µM (active); in assay [5], 39.4 µM (active). Further, the call in assay [2], in assay [9] and in assay [10] was inactive.
Turning to `CO/C=C(/C(=O)OC)c1ccccc1Oc1cc(Oc2ccccc2C#N)ncn1`, the compound was called inactive in [1], in assay [2], in assay [4], in assay [6], in assay [9] and in [10]. The concentration at half-maximal activity (AC50) was 93.2 µM (active) and 80.5 µM (active) in assay [2]; 84.8 µM (active) and 83.1 µM (active) and 83 µM (active) in assay [7]; 88.7 µM (active) and 87.6 µM (active) and 83.3 µM (active) in assay [3]; 74.8 µM (active) and 77.6 µM (active) and 80.7 µM (active) in assay [5].
For `CNC(=O)ON=CC(C)(C)SC`, the compound was called inactive in [1], in assay [2], in assay [7], in [3], in assay [4] and in assay [5]. Besides, the compound was classed as inactive in assay [6], in assay [9] and in assay [10].
Consider `CON(C)C(=O)Nc1ccc(Cl)c(Cl)c1`, for which the result in [1], in assay [4], in assay [5], in [6], in assay [9] and in assay [10] was inactive. Moreover, the AC50 in [2] was 11.4 µM (active); in assay [7] it was 69.8 µM (active); in [3], 32.5 µM (active).
For the compound `CC(C)(C)c1ccc(CSc2cnn(C(C)(C)C)c(=O)c2Cl)cc1`, the result in [1], in [3], in assay [6] and in assay [9] was inactive. Also, the AC50 is 9.85 µM (active) in assay [2]; 2.82 µM (active) in [7]; 2.71 µM (active) in assay [4]; 3.02 µM (active) in assay [5]; 0.0143 µM (active) in [10].
Regarding `CCOC(=O)C(Cl)Cc1cc(-n2nc(C)n(C(F)F)c2=O)c(F)cc1Cl` (stereo unspecified), the call in [1], in [2], in assay [7], in assay [8], in assay [4] and in assay [5] was inactive. The outcome in [10] was inactive. Besides, the AC50 in [3] was 38.2 µM (active).
Regarding `CCOP(=S)(OCC)SCn1c(=O)oc2cc(Cl)ccc21`, the outcome in [1], in [2], in [7], in assay [3], in [8] and in assay [4] was inactive. Besides, the outcome in assay [5], in assay [6] and in assay [10] was inactive.
Turning to `CCCCNC(=O)OCC#CI`, the result in assay [1], in assay [7], in [8], in assay [5], in assay [6] and in assay [9] was inactive. Moreover, in assay [10], the outcome was inactive. Also, the concentration at half-maximal activity (AC50) in assay [2] was 50 µM (active); in [3], 24.9 µM (active); in assay [4] it was 50 µM (active); in [10], 67 µM (active).
In the case of `O=C(O)COc1nc(Cl)c(Cl)cc1Cl`, the outcome in assay [1], in assay [2], in [7], in [3], in assay [8] and in assay [4] was inactive. For the same compound, the call in assay [5], in [9] and in assay [10] was inactive.
`N#Cc1nn(-c2c(Cl)cc(C(F)(F)F)cc2Cl)c(N)c1S(=O)C(F)(F)F` (stereo unspecified): the call in assay [1], in assay [6], in assay [9] and in assay [10] was inactive. The half-maximal activity concentration (AC50) in [2] was 27.3 µM (active); in assay [7], 32 µM (active); in assay [3] it was 37.6 µM (active); in [8], 44.8 µM (active); in [4] it was 68.6 µM (active); in assay [5], 34.2 µM (active).
For `CNC(=S)S`, the outcome in assay [1], in [2], in [7], in assay [3], in assay [8] and in [4] was inactive. For the same compound, the call in assay [5], in assay [6], in assay [9] and in assay [10] was inactive.
